# Measurements published in ChEMBL document CHEMBL1961873, “Compounds: GSK PKIS; Assays: Nanosyn kinase panel” (2012).
# Columns and labels:
# [1] = target: T1, Inhibitor of nuclear factor kappa-B kinase subunit epsilon (Homo sapiens) (UniProt Q14164); settings: at 1 µM;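 note: reported values are averaged percent inhibition figures against human IKKε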
# T1 sequence (whole entry): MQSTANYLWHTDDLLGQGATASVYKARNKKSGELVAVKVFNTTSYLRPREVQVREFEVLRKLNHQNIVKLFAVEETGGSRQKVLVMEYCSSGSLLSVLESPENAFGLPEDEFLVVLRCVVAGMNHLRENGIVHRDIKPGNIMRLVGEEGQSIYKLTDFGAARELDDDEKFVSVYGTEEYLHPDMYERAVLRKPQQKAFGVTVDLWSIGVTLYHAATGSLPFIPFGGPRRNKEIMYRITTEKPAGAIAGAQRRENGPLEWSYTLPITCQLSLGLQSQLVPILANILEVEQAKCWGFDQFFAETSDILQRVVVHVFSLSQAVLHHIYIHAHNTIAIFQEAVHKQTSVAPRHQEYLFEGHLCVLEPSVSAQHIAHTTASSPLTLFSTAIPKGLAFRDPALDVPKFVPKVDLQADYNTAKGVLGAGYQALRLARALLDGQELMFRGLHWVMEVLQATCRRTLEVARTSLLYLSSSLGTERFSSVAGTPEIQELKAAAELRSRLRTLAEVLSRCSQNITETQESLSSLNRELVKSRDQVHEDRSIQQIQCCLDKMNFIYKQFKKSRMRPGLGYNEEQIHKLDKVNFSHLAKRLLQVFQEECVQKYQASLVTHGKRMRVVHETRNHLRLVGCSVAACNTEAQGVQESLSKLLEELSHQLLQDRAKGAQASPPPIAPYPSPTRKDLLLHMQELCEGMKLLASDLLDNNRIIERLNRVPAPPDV
# [2] = target: T2, Serine/threonine-protein kinase Nek1 (Homo sapiens) (UniProt Q96PY6); settings: at 0.1 µM
# T2 sequence (whole entry): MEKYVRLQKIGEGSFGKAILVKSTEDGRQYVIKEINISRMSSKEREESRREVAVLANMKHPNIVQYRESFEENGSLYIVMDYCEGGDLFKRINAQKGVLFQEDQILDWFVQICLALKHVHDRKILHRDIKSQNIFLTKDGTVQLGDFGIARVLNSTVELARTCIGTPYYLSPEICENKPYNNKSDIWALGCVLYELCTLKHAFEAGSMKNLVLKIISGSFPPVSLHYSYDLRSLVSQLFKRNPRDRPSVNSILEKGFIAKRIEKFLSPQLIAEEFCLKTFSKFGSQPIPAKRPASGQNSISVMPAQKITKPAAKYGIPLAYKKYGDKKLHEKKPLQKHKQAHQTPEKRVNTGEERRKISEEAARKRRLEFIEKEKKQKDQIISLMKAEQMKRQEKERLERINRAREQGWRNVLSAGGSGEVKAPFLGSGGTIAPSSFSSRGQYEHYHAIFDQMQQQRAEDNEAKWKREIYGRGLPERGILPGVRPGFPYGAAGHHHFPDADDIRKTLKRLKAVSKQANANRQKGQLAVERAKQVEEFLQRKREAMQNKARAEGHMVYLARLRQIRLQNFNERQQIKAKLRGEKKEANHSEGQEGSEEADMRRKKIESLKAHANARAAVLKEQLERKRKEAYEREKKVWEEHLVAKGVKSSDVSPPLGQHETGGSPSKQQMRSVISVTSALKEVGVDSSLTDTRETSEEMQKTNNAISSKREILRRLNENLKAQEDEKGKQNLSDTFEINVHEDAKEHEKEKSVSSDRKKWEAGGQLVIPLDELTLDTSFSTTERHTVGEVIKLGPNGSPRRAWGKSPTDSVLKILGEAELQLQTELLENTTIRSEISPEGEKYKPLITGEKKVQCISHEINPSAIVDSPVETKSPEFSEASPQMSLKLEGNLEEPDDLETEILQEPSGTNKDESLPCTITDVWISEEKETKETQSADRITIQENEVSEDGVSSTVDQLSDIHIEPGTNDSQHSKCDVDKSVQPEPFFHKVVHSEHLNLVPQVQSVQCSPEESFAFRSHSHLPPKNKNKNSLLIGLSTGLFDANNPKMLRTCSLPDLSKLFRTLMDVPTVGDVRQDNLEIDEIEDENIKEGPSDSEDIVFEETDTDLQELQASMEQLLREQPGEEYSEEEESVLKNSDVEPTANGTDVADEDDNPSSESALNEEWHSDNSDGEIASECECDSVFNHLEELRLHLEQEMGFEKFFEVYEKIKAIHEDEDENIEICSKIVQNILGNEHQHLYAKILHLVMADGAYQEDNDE
# [3] = target: T2, Serine/threonine-protein kinase Nek1 (Homo sapiens); settings: at 1 µM
# [4] = target: T3, Serine/threonine-protein kinase Nek2 (Homo sapiens) (UniProt P51955); settings: at 0.1 µM
# T3 sequence (whole entry): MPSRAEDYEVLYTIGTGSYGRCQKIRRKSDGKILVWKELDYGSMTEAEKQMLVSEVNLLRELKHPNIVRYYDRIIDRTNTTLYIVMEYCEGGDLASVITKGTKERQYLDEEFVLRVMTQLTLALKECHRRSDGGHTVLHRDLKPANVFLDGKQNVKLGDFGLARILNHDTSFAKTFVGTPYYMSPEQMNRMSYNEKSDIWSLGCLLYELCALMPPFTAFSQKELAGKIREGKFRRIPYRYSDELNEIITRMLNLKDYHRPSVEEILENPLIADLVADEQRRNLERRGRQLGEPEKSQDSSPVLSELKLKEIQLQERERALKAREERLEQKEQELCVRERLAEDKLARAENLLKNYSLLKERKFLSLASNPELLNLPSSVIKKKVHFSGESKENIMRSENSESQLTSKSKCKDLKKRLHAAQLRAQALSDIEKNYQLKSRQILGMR
# [5] = target: T3, Serine/threonine-protein kinase Nek2 (Homo sapiens); settings: at 1 µM
# [6] = target: Serine/threonine-protein kinase Nek6 (Homo sapiens) (UniProt Q9HC98); settings: at 0.1 µM
# Sequence of Serine/threonine-protein kinase Nek6 (Homo sapiens) (Q9HC98 whole entry): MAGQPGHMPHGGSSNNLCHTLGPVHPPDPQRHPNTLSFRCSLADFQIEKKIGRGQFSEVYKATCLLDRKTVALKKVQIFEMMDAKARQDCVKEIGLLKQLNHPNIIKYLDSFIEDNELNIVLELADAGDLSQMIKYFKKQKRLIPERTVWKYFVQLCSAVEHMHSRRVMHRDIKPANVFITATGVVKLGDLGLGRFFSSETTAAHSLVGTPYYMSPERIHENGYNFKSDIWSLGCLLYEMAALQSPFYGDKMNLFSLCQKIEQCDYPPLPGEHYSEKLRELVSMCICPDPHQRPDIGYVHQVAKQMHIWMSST
# [7] = target: Serine/threonine-protein kinase Nek6 (Homo sapiens) (UniProt Q9HC98); settings: at 1 µM
# [8] = target: Serine/threonine-protein kinase Nek7 (Homo sapiens) (UniProt Q8TDX7); settings: at 0.1 µM
# Sequence of Serine/threonine-protein kinase Nek7 (Homo sapiens) (Q8TDX7 whole entry, looked up): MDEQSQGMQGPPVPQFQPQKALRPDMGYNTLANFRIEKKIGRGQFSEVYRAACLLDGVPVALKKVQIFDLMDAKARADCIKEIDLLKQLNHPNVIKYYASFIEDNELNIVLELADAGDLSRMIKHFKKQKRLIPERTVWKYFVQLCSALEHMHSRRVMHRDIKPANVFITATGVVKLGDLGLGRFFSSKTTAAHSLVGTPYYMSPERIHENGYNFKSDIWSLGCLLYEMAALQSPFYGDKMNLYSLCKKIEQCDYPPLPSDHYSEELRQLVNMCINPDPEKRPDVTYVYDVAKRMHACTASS
# [9] = target: Serine/threonine-protein kinase Nek7 (Homo sapiens) (UniProt Q8TDX7); settings: at 1 µM
# [10] = target: T4, Serine/threonine-protein kinase Nek9 (Homo sapiens) (UniProt Q8TD19); settings: at 0.1 µM
# T4 sequence (whole entry): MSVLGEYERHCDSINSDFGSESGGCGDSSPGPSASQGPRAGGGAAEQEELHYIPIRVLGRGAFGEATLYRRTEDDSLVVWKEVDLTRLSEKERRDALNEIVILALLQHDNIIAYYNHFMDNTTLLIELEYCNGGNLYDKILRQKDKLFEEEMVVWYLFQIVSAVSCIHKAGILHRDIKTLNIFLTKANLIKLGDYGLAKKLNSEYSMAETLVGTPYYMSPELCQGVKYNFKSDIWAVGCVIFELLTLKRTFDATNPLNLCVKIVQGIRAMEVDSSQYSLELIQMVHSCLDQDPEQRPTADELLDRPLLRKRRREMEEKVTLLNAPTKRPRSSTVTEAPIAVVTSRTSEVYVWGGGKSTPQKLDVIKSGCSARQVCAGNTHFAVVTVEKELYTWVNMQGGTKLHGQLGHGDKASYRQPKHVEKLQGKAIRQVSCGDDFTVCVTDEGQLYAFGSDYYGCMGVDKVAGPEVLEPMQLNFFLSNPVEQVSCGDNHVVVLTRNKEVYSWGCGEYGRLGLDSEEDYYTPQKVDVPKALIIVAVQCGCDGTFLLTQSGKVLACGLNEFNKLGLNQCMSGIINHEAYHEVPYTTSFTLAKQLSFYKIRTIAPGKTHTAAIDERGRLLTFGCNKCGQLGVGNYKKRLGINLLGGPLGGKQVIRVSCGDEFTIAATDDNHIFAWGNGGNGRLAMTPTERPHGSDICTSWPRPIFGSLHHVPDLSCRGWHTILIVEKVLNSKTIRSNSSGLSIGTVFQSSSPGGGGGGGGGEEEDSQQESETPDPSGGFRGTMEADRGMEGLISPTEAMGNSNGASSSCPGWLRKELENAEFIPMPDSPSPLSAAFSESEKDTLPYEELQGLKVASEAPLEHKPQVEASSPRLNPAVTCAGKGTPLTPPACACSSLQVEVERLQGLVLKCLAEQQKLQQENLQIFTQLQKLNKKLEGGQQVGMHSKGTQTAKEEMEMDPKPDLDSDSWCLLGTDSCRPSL
# [11] = target: T4, Serine/threonine-protein kinase Nek9 (Homo sapiens); settings: at 1 µM
# [12] = target: Serine/threonine-protein kinase PLK1 (Homo sapiens) (UniProt P53350); settings: at 0.1 µM
# Sequence of Serine/threonine-protein kinase PLK1 (Homo sapiens) (P53350 whole entry): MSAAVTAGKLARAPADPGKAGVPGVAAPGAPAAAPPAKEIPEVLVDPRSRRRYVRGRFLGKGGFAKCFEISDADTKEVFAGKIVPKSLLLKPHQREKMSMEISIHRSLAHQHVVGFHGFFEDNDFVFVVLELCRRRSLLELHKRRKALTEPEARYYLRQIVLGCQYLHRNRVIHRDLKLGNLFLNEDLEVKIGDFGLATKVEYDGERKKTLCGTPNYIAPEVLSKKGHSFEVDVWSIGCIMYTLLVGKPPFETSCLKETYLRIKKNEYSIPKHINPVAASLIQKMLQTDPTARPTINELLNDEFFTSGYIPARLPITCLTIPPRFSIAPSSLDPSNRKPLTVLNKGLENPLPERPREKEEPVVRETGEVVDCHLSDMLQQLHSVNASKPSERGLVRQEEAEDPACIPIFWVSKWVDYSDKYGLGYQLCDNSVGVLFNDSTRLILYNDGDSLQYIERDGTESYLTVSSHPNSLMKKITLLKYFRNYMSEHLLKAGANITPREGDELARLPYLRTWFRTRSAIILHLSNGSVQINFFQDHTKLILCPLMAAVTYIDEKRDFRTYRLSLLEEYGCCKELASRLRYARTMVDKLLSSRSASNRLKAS
# [13] = target: Serine/threonine-protein kinase PLK1 (Homo sapiens) (UniProt P53350); settings: at 1 µM
# [14] = target: T5, Dual specificity protein kinase TTK (Homo sapiens) (UniProt P33981); settings: at 0.1 µM
# T5 sequence (whole entry): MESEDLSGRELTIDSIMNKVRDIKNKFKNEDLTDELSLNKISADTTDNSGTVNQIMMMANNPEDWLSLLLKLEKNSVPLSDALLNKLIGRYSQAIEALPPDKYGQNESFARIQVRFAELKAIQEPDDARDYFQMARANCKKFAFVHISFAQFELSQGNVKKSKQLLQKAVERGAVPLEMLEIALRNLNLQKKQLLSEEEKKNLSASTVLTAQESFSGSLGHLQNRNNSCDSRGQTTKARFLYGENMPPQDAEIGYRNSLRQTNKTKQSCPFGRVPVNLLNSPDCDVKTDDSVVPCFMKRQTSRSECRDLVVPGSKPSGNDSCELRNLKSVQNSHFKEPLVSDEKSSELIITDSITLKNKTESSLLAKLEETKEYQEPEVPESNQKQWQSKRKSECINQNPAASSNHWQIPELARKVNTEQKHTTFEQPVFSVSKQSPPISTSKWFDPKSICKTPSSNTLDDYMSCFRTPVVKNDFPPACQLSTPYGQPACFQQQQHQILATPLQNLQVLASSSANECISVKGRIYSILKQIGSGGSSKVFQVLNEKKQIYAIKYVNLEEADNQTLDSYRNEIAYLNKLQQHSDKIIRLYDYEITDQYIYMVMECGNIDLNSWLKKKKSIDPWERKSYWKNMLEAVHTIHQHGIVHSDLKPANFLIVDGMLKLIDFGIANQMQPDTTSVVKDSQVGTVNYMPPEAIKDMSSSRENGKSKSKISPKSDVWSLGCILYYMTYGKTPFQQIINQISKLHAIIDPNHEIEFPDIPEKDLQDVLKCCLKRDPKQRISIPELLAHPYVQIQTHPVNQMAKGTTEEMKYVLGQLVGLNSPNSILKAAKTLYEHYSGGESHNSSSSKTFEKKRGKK
# [15] = tested on: T6, Receptor-type tyrosine-protein kinase FLT3 (Homo sapiens), P36888 [D835Y]; settings: at 1 µM
# T6 sequence (whole entry): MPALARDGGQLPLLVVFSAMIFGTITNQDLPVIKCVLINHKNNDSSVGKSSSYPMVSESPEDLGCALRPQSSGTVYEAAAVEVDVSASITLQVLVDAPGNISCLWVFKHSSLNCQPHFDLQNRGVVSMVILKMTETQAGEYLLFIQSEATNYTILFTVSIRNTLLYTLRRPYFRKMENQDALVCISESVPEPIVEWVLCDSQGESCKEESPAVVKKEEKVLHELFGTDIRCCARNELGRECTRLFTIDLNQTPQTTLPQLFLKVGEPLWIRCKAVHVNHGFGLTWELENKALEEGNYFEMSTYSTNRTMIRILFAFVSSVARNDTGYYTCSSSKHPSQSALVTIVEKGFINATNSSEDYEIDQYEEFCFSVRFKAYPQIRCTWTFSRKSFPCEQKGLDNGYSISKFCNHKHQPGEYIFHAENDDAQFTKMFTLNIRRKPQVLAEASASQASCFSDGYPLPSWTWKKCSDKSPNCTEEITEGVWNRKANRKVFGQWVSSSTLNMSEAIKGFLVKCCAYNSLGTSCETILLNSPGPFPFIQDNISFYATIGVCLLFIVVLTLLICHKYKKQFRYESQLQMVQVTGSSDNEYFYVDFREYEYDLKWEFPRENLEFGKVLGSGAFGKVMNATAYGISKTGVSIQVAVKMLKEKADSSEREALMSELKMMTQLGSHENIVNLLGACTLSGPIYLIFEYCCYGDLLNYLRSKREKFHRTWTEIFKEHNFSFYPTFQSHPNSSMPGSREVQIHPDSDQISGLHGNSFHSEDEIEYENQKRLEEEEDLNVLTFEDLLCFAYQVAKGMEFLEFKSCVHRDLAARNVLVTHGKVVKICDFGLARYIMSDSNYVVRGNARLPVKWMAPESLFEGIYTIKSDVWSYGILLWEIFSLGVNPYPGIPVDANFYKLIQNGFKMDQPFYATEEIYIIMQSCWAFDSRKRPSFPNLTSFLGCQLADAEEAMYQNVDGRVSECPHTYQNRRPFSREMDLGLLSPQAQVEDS
# [16] = target: Vascular endothelial growth factor receptor 3 (Homo sapiens) (UniProt P35916); settings: at 0.1 µM
# Sequence of Vascular endothelial growth factor receptor 3 (Homo sapiens) (P35916 whole entry): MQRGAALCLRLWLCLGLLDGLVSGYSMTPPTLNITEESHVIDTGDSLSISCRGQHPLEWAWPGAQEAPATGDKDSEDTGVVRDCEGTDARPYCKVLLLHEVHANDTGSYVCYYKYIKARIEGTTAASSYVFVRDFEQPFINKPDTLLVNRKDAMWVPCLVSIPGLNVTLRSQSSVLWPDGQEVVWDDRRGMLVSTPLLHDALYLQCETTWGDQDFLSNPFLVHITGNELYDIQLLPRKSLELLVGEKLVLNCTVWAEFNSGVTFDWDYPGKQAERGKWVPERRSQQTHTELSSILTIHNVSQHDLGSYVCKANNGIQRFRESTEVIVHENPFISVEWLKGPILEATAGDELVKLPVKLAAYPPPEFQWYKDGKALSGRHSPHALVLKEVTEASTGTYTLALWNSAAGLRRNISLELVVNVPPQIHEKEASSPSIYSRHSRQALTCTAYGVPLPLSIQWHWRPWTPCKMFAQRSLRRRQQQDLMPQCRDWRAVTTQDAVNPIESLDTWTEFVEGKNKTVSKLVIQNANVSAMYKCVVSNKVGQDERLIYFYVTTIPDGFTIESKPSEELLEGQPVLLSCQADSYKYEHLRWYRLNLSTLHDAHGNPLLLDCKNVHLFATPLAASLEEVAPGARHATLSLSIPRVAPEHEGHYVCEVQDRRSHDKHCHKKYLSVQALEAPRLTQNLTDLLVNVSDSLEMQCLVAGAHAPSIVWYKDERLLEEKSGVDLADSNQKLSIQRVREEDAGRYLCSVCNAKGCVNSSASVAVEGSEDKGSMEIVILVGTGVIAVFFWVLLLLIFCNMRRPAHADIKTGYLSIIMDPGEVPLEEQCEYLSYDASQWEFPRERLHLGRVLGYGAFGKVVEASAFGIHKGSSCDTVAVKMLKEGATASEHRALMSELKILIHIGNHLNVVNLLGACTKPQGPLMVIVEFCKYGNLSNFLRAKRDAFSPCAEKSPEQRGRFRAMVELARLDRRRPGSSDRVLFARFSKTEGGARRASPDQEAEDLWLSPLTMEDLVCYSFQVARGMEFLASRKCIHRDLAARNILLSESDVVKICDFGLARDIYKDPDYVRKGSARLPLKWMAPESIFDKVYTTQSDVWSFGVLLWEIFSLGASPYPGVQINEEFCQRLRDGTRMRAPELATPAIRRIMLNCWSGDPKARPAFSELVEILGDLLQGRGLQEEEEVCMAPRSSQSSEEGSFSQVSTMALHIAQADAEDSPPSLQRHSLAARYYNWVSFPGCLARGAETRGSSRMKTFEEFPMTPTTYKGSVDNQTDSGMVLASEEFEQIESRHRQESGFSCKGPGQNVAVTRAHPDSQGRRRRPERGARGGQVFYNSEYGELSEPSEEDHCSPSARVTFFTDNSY
# [17] = target: Vascular endothelial growth factor receptor 3 (Homo sapiens) (UniProt P35916); settings: at 1 µM
# [18] = target: Macrophage colony-stimulating factor 1 receptor (Homo sapiens) (UniProt P07333); settings: at 0.1 µM
# Sequence of Macrophage colony-stimulating factor 1 receptor (Homo sapiens) (P07333 whole entry): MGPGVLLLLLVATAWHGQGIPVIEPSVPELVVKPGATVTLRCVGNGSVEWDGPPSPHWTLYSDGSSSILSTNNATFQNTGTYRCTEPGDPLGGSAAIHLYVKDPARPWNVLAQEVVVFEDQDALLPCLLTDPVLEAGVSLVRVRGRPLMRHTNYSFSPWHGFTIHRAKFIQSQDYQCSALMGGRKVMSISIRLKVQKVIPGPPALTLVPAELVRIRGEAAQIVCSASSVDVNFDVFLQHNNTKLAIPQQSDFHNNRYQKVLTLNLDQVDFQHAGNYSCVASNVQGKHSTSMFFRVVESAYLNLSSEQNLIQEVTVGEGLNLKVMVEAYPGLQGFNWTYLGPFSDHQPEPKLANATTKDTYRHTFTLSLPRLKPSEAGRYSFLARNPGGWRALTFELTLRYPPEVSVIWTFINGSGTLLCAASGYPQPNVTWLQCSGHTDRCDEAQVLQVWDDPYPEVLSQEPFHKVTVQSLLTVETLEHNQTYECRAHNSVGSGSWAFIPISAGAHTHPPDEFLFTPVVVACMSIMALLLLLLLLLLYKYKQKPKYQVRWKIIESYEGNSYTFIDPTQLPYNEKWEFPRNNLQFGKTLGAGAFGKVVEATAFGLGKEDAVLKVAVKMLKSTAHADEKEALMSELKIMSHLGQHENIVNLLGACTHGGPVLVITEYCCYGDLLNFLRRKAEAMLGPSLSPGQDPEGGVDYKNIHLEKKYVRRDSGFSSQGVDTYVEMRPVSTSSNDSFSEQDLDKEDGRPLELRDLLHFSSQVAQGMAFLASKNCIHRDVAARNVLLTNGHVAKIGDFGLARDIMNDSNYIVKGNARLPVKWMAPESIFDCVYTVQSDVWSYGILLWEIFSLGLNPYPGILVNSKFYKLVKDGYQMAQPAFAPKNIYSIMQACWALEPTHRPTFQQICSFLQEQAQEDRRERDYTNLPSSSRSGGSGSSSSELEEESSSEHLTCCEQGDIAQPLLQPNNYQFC
# [19] = target: Macrophage colony-stimulating factor 1 receptor (Homo sapiens) (UniProt P07333); settings: at 1 µM
# [20] = target: Tyrosine-protein kinase Fyn (Homo sapiens) (UniProt P06241); settings: at 0.1 µM
# Sequence of Tyrosine-protein kinase Fyn (Homo sapiens) (P06241 2-537 limits assumed): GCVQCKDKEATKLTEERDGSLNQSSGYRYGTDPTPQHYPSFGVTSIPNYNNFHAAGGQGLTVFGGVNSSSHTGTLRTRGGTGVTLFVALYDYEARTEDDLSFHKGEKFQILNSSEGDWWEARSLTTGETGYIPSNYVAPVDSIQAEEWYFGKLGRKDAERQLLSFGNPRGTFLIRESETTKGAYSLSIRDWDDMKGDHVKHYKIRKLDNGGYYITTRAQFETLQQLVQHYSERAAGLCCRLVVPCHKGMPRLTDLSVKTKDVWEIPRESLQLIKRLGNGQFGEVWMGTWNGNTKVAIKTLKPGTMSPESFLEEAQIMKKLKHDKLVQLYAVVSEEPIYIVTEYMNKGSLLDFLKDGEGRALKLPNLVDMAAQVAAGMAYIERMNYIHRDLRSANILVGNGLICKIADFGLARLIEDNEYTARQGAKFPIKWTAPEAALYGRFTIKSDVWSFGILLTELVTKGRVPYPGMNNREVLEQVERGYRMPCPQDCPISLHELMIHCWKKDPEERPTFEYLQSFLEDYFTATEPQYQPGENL
Structure (SMILES),inhibition [1],inhibition [2],inhibition [3],inhibition [4],inhibition [5],inhibition [6],inhibition [7],inhibition [8],inhibition [9],inhibition [10],inhibition [11],inhibition [12],inhibition [13],inhibition [14],inhibition [15],inhibition [16],inhibition [17],inhibition [18],inhibition [19],inhibition [20]
O=C(O[C@H]1CN[C@H](C#Cc2cc3ncnc(Nc4ccc5c(cnn5Cc5ccccc5)c4)c3s2)C1)N1CCOCC1,2.35%,1.14%,-0.05%,0.17%,0.04%,-0.55%,1.2%,-1.22%,1.45%,-1.71%,-0.45%,-1.27%,1.79%,5.51%,2.81%,1.1%,1.5%,-6.02%,4.04%,1.79%
CN(C)CCNC(=O)Nc1ccc(N(C)c2ccnc(Nc3ccc(CS(C)(=O)=O)cc3)n2)cc1,6.21%,0.66%,2.81%,5.18%,-2.7%,3.4%,3.93%,3.07%,2.78%,0.16%,4.76%,3.28%,3.61%,6.19%,5.12%,2.39%,4.9%,14.8%,67.3%,1.66%
